From PubChem BioAssay AID1159580 (chemical genetic matrix, 2015)
“And” between values parts separate entries of the source, which are not always exact repeats. Equal values may be shown once. The campaign covered roughly 5,500 compounds. About 2,000 (36%) were called active. Not shown: some 18% with an inconclusive outcome. No stated cut-off is given here; in the data, active means normalized growth mostly below about 0.91 (no sharp cut-off); inconclusive means no clear call, values can overlap the other calls; inactive means mostly above about 0.92. This is one part of the list.

Experiment: chemical genetic growth profiling, strain panel (AID 1159580);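 further: tested at 20 µM; growth read once vehicle control cultures reached saturation at 30 °C; 1 = growth at the plate median or of vehicle wells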
Conditions: S. cerevisiae deletion strains, growth OD

Measured: normalized growth

CCN(CC)CCNC(=O)c1cc(Br)c(N)cc1OC
inactive: locus YAL021C, strain ccr4, stronger effect = lower value 0.984 | locus YAL026C, strain drs2, stronger effect = lower value 0.997 | locus YAL030W, strain snc1, stronger effect = lower value 0.997 | locus YBL061C, strain skt5, stronger effect = lower value 0.992 | locus YBR009C, strain hhf1, stronger effect = lower value 1.02 | locus YBR021W, strain FUR4, stronger effect = lower value 1.03 | locus YBR023C, strain chs3, stronger effect = lower value 0.992 | locus YBR171W, strain sec66, stronger effect = lower value 0.983 | locus YBR229C, strain ROT2, stronger effect = lower value 0.957 | locus YBR231C, strain swc5, stronger effect = lower value 0.981 | locus YBR279W, strain paf1, stronger effect = lower value 0.991 | locus YCL011C, strain gbp2, stronger effect = lower value 0.978 | locus YCL016C, strain dcc1, stronger effect = lower value 0.992 | locus YCL029C, strain bik1, stronger effect = lower value 0.989 | locus YCL061C, strain MRC1, stronger effect = lower value 0.984 | locus YCL069W, strain vba3, stronger effect = lower value 0.987 | locus YCR088W, strain abp1, stronger effect = lower value 0.981 | locus YDL005C, strain med2, stronger effect = lower value 0.989 | locus YDL035C, strain GPR1, stronger effect = lower value 0.986 | locus YDL040C, strain nat1, stronger effect = lower value 1 | locus YDL074C, strain BRE1, stronger effect = lower value 0.947 | locus YDL101C, strain DUN1, stronger effect = lower value 0.976 | locus YDL134C, strain PPH21, stronger effect = lower value 1.01 | locus YDL185W, strain tfp1, stronger effect = lower value 0.983 | locus YDL192W, strain arf1, stronger effect = lower value 0.983 | locus YDR001C, strain nth1, stronger effect = lower value 0.979 | locus YDR069C, strain doa4, stronger effect = lower value 1.01 | locus YDR101C, strain arx1, stronger effect = lower value 0.979 | locus YDR137W, strain rgp1, stronger effect = lower value 1.04 | locus YDR159W, strain sac3, stronger effect = lower value 1 | locus YDR162C, strain NBP2, stronger effect = lower value 1 | locus YDR195W, strain ref2 0.967 | locus YDR297W, strain sur2, stronger effect = lower value 0.976 | locus YDR318W, strain mcm21, stronger effect = lower value 1 | locus YDR334W, strain swr1, stronger effect = lower value 0.954 | locus YDR335W, strain msn5, stronger effect = lower value 0.987 | locus YDR388W, stronger effect = lower value 0.989 | locus YDR392W, strain spt3, stronger effect = lower value 0.932 | locus YDR502C, strain sam2, stronger effect = lower value 0.983 | locus YEL003W, strain gim4, stronger effect = lower value 0.979 | locus YEL037C, strain rad23, stronger effect = lower value 0.985 | locus YEL061C, strain CIN8 (second series), stronger effect = lower value 0.982 | locus YEL061C, strain CIN8, stronger effect = lower value 0.978 | locus YER015W, strain faa2, stronger effect = lower value 0.986 | locus YER016W, strain bim1, stronger effect = lower value 0.997 | locus YER110C, stronger effect = lower value 0.978 | locus YER111C, strain swi4, stronger effect = lower value 1.01 | locus YER155C, strain BEM2 (second series), stronger effect = lower value 1 | locus YER155C, strain BEM2, stronger effect = lower value 1 | locus YER167W, strain BCK2, stronger effect = lower value 1.01 | locus YFR010W, strain ubp6, stronger effect = lower value 0.984 | locus YGL078C, strain dbp3, stronger effect = lower value 0.974 | locus YGL086W, strain mad1, stronger effect = lower value 0.98 | locus YGL167C, strain pmr1, stronger effect = lower value 0.98 | locus YGL173C, strain kem1, stronger effect = lower value 0.991 | locus YGL227W, strain vid30, stronger effect = lower value 0.995 | locus YGL240W, strain doc1, stronger effect = lower value 0.993 | locus YGL248W, strain PDE1, stronger effect = lower value 0.971 | locus YGL253W, strain hxk2, stronger effect = lower value 0.982 | locus YGR078C, strain PAC10, stronger effect = lower value 0.975 | locus YGR135W, strain pre9, stronger effect = lower value 1.04 | locus YGR252W, strain gcn5, stronger effect = lower value 1.02 | locus YHR013C, strain ard1, stronger effect = lower value 0.972 | locus YHR027C, strain rpn1, stronger effect = lower value 0.976 | locus YHR030C, strain SLT2, stronger effect = lower value 0.997 and 0.978 | locus YHR079C, strain IRE1 (second series), stronger effect = lower value 0.989 | locus YHR079C, strain IRE1, stronger effect = lower value 1 | locus YHR094C, strain hxt1, stronger effect = lower value 0.985 | locus YHR129C, strain ARP1, stronger effect = lower value 1 | locus YHR142W, strain chs7, stronger effect = lower value 0.97 | locus YHR200W, strain rpn10, stronger effect = lower value 0.994 | locus YIL066C, strain RNR3, stronger effect = lower value 0.965 | locus YIL073C, strain SPO22, stronger effect = lower value 1.04 | locus YIL125W, strain kgd1, stronger effect = lower value 0.985 | locus YIR030C, strain dcg1, stronger effect = lower value 0.986 | locus YJL092W, strain hpr5, stronger effect = lower value 0.973 | locus YJL095W, strain BCK1 (second series), stronger effect = lower value 0.99 | locus YJL095W, strain BCK1, stronger effect = lower value 0.962 and 0.993 | locus YJL115W, strain asf1, stronger effect = lower value 0.966 | locus YJL129C, strain trk1, stronger effect = lower value 0.99 | locus YJL134W, strain LCB3, stronger effect = lower value 0.994 | locus YJL154C, strain vps35, stronger effect = lower value 0.986 | locus YJL164C, strain tpk1, stronger effect = lower value 1.01 | locus YJL166W, strain qcr8, stronger effect = lower value 0.998 | locus YJL168C, strain set2, stronger effect = lower value 0.987 | locus YJL187C, strain SWE1 (second series), stronger effect = lower value 0.944 | locus YJL187C, strain SWE1, stronger effect = lower value 0.993
